Reference: PubChem BioAssay AID624417 (National Center for Advancing Translational Sciences (NCATS), 2012)
The whole screen tested about 410,000 compounds, of which about 6,400 (1.6%) were called active. A call without a number means that no potency is given here. About 20% were inconclusive and are not listed. The sample holds actives, similar compounds and a random draw of the others, so the mix is not that of the screen. Calls follow the shape of the dose curve; as a rule, active = well fitted inhibition curve with a large enough effect; inconclusive = small, poorly fitted or top-dose-only effect; inactive = no such curve, though single readings can be large or run the other way.

Molecular target: Glucagon-like peptide 1 receptor (Homo sapiens) (UniProt P43220)
Sequence (P43220 whole entry, looked up): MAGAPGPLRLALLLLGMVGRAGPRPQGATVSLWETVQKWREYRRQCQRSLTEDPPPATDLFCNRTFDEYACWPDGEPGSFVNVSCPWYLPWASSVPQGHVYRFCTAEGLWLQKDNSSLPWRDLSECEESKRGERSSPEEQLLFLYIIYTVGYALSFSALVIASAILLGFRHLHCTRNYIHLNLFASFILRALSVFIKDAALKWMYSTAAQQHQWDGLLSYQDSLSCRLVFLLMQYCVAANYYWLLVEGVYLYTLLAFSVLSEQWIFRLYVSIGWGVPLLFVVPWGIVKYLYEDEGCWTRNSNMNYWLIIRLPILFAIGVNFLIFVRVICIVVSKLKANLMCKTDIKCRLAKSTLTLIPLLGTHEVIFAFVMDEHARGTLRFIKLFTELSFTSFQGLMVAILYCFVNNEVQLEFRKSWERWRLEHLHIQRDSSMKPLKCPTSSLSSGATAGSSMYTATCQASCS
Assay: qHTS of GLP-1 Receptor Inverse Agonists (Inhibition Mode); also: nearly all actives have a fitted effect of over 55% in size
Conditions: HEK293 GLP-1R CRE-luciferase, luminescence, 24 h, GLP-1R form is constitutively active; series mostly up to 38.3 µM
In short: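 Luminescence readout: a drop in cAMP-driven luciferase signal flags inverse agonism at a constitutively active GLP-1R stably expressed in HEK293. Compound exposure lasted 24 hr at 37 deg C, 5% CO2.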
Potency is read from the fitted curve at half-maximal effect.

Row | Compound | Potency
1 | CSc1ccc(/C=C/C(=O)NC23CC4CC(CC(C4)C2)C3)cc1 | 11.2 µM (active)
2 | COC(=O)c1ccc(CN2C(=O)NC(c3ccccc3)(c3ccccc3)C2=O)o1 | inactive
3 | CC(C)c1ccccc1OCC(O)CN(CC(O)COc1cccc2ccccc12)C(C)C (stereo unspecified) | 8.91 µM (active)
4 | CCC(=O)N1Cc2cc(C(=O)NCc3cccc(F)c3)nc(-c3cccc(C4=CCCC4)c3)c2[C@H]1CCO | inactive
5 | CN1OC[C@@H]2CN(C(=O)C(C)(C)C)[C@H](c3ccc(-n4ccnc4)cc3)C[C@@H]21 | inactive
6 | COc1cccc(NC(=O)CN(C)C(=O)/C=C/c2cn(-c3ccccc3)nc2-c2cccs2)c1 | 7.94 µM (active)
7 | COC(=O)C[C@H]1C[C@@H]2c3cc(N(C)C)ccc3O[C@@H]2[C@H](CO)O1 | inactive
8 | C[C@H](CO)N1C[C@H](C)[C@@H](CN(C)C(=O)c2cccc(F)c2)Oc2cc(-c3cncnc3)ccc2S1(=O)=O | inactive
9 | CCc1nc2c(OCCc3cccc(OC)c3)cccn2c1N(C)C(=O)c1ccc(C)cc1 | inactive
10 | COc1ccc(CNS(=O)(=O)c2ccc(-c3cnc(C4CC4)o3)cc2)cc1 | inactive
11 | COc1ccc(C2OC(CCc3ccccc3)Cc3[nH]c(=S)[nH]c(=O)c32)cc1 (stereo unspecified) | 10 µM (active)
12 | COCCNc1ncnc2c1c(-c1ccccc1)cn2-c1ccc(C)c(Cl)c1 | inactive
13 | CN(C(=O)c1cccc(OC2CCN(S(=O)(=O)N(C)C)CC2)c1)C1CCOC1 (stereo unspecified) | inactive
14 | CCCNC(=O)C1(C)CCN(C(=O)c2ccccc2OC(F)(F)F)C1 (stereo unspecified) | inactive
15 | Cc1nc2ccccc2nc1N/N=C/c1ccc(O)cc1O | inactive
16 | Cc1ccc(S(=O)(=O)N2CCN(c3ccccc3)CC2)cc1C | inactive
17 | O=C(CN1CCN(c2ccccc2)CC1)Nc1ccc(F)cc1 | inactive
18 | CCN(CC(=O)Nc1cc(Cl)ccc1C)C(=O)CSCc1ccc(C)cc1 | 10 µM (active)
19 | Cc1cc(S(=O)(=O)Nc2ccc(C(=O)NCC(c3ccco3)N3CCCC3)cc2)ccc1F (stereo unspecified) | inactive
20 | Cc1ccc(OCC(=O)Nc2ccc(N3CCN(C(=O)c4ccco4)CC3)cc2)c(C)c1 | 7.94 µM (active)
21 | CCN1CCN(c2ncc3c(n2)CC(c2ccccc2O)CC3=O)CC1 (stereo unspecified) | 10 µM (active)
22 | CC(OC(=O)c1ccc(NC(=O)CC#N)cc1)C(=O)Nc1ccc(S(=O)(=O)N2CCCC2)cc1 (stereo unspecified) | inactive
23 | CCC(=O)c1ccc(OCC(=O)N(CC)CC2COc3ccccc3O2)cc1 (stereo unspecified) | inactive

Row | Compound | Potency
24 | Cc1nc(NC(=O)C23CCC(C)(C(=O)O2)C3(C)C)sc1C (stereo unspecified) | inactive
25 | CCCCCCCCN1C(=O)[C@H](CC(=O)NCC23CC4CC(CC(C4)C2)C3)C[C@@]2(C(=O)OC)CCCCC=C12 | inactive
26 | Cc1cc(Br)cn2c(Cc3ccccc3C(F)(F)F)c(-c3ccc(Cl)cc3)nc12 | inactive
27 | CCOc1cccc(/C=C/c2ccc3ccccc3n2)c1OC(C)=O | 10 µM (active)
28 | O=C(NCc1ccncc1)c1cccc(NS(=O)(=O)c2ccc(F)c(F)c2)c1 | inactive
29 | CCCNC(=O)C1(C)CCCN(C(=O)c2cccc(OC(C)=O)c2C)C1 (stereo unspecified) | inactive
30 | Cc1cccc(C)c1-n1c(C)cc(/C=C2\C(=O)NN(c3ccccc3)C2=O)c1C | inactive
31 | COC(=O)[C@]12CCCCC=C1N(Cc1ccco1)C(=O)[C@H](CC(=O)NCC1CCCCC1)C2 | inactive
32 | CC(C)c1ccc(NC(=S)NNc2ccc(Cl)c(C(=O)O)c2)cc1 | inactive
33 | CN(C)CCCNC(=S)N1CCN(c2nc(-c3ccccc3)cs2)CC1 | 3.98 µM (active)
34 | O=S(=O)(c1cccc(C(F)(F)F)c1)N1CCN(c2cnccn2)CC1 | inactive
35 | COCCCn1cc(CN2CC(N(C)C)CS2(=O)=O)nn1 (stereo unspecified) | inactive
36 | CCOc1nc(NCCN2CCOCC2)nc(Nc2ccc(C)cc2)n1 | inactive
37 | COCCNC(=O)C1(C)CCCN(Cc2cccc(F)c2)C1 (stereo unspecified) | inactive
38 | C[C@H](CO)N1C[C@H](C)[C@@H](CN(C)S(=O)(=O)c2ccc(Oc3ccccc3)cc2)OCc2cn(nn2)CCCC1=O | inactive
39 | COc1ccc(CN(C)C(=S)Nc2ccc(Cl)cc2Cl)cc1 | 7.08 µM (active)
40 | N#C/C(=C(/O)COc1cccc2ccccc12)c1nc2ccccc2[nH]1 | inactive
41 | Cc1ccc(-c2nn(-c3ccccc3)cc2/C=C/C(=O)Nc2cccc(S(N)(=O)=O)c2)cc1 | 5.01 µM (active)
42 | COc1ccc(C(CNC(=O)COc2ccc([N+](=O)[O-])cc2)N2CCCCC2)cc1 (stereo unspecified) | inactive
43 | O=C(Nc1cccc2ccccc12)N1CCN(Cc2ccc3c(c2)OCO3)CC1 | inactive
44 | COc1cccc(N2CCN(C(=O)CCCCCn3c(=O)[nH]c4ccccc4c3=O)CC2)c1 | inactive
45 | CCC1(CC)Cc2ccccc2-c2nc3ccccc3c(=O)n21 | 8.91 µM (active)
46 | Cc1cccc(N(CC(=O)N2CCCC2)S(C)(=O)=O)c1C | inactive

Row | Compound | Potency
47 | COc1cccc(N(CC(=O)N2CCc3ccccc3C2)S(C)(=O)=O)c1 | inactive
48 | c1ccc(C[C@H]2CNCCN2CCC23CC4CC(CC(C4)C2)C3)cc1 | 10 µM (active)
49 | CCCCCCSc1ccc([C@@H]2[C@H]3C(=O)N(CC)C(=O)[C@H]3[C@]3(C(=O)OC)CCCCN23)cc1 | inactive
50 | O=C(Nc1ccc(Cl)cc1)C1Cc2c(-c3ccc4c(c3)OCO4)ccnc2O1 (stereo unspecified) | 11.2 µM (active)
51 | COCCCn1c(C(=O)NC2CCCCC2)cc2c(=O)n3cccc(C)c3nc21 | inactive
52 | COc1cc(/C=C2/C(=O)NN(c3cccc(Cl)c3)C2=O)cc(Br)c1O | 5.01 µM (active)
53 | COc1ccc(-c2nc3ccc(Br)cn3c2Cc2ccc(C)cc2)cc1OC | inactive
54 | Oc1ccccc1N1CCN(C(=S)NCc2ccccc2)CC1 | 11.2 µM (active)
55 | COC(=O)N/N=C/c1c[n+]([O-])c2ccccc2[n+]1[O-] | inactive
56 | C=C1C(=O)OC2C1CCC(C)=CCCC1(C)OC21 (stereo unspecified) | inactive
57 | CCN(CC)CCN(C(=O)c1cccc([N+](=O)[O-])c1)c1nc2ccc(OC)cc2s1 | inactive
58 | CCc1cc(-c2nnn(CCC3COCCO3)c2CC)ccc1-c1cn(Cc2ccc3ccccc3c2)nn1 (stereo unspecified) | inactive
59 | CC1(C(=O)Nc2ccc3c(c2)OCCO3)CN(S(C)(=O)=O)CC(=O)N1Cc1cccc(F)c1 (stereo unspecified) | inactive
60 | CCc1cccc(C)c1N1C(=O)CN(Cc2ccccc2)C1=S | 5.62 µM (active)
61 | CC(=O)c1cccc(Nc2ccc3cc(S(=O)(=O)N4CCC(C)CC4)ccc3n2)c1 | inactive
62 | COc1ccc2sc(-c3ccccc3OC)c(-c3ccc(OCCN4CCCC4)cc3)c2c1 | inactive
63 | COCCn1c(SCC(=O)Nc2ccc(F)cc2F)nc2c(c1=O)SCC2 | inactive
64 | CCC(c1nc2ccccc2[nH]1)n1c(=O)c(-c2cccs2)nc2ccccc21 (stereo unspecified) | 10 µM (active)
65 | COc1cnn(-c2ccc([N+](=O)[O-])cc2)c(=O)c1Cl | inactive
66 | Cc1ccc(NC(=O)c2cccc(S(=O)(=O)N3CCCc4ccccc43)c2)nc1 | 7.94 µM (active)
67 | COc1ccc(CN2C[C@H]3CON(C)[C@H]3C[C@H]2c2ccc(-c3cccc(F)c3)cc2)cc1 | inactive
68 | O=C(NCc1ccccn1)[C@@H]1CCCN1C(=O)[C@@H]1CCCN1C(=O)c1ccccc1 | inactive
69 | CCn1nc(C)cc1C(=O)N1CCCC(C(=O)c2cccc(OC)c2)C1 (stereo unspecified) | inactive

Row | Compound | Potency
70 | O=C(C1CCN(S(=O)(=O)c2ccc(Br)s2)CC1)N1CCN(C2CCCCC2)CC1 | 10 µM (active)
71 | CCN(CC(=O)Nc1ccc(NC(C)=O)cc1)C(=O)C1CC(=O)N(c2ccc3c(c2)OCCO3)C1 (stereo unspecified) | inactive
72 | c1ccc(Cc2c(-c3ccco3)nc3c4ccccc4ccn23)cc1 | inactive
73 | COc1cc(C)c(CN2CCN(C(=O)CCC(=O)c3ccc(C)s3)CC2)cc1OC | inactive
74 | CCCCN1C(=O)C(CC(=O)NC(c2ccccc2)c2ccccc2)CC(C(=O)N2CCOCC2)=C1C (stereo unspecified) | inactive
75 | COc1ccc(CNC(=O)Cn2nnc(-c3ccccc3F)n2)cc1 | inactive
76 | Cc1ccc(S(=O)(=O)N2C[C@@H](C)[C@]3(C2)[C@H](O)[C@H](OC(=O)NCc2ccccc2)C[C@H]2C(=O)N(c4ccccc4)C(=O)[C@H]23)cc1 | inactive
77 | N#Cc1ccc(-c2nc3c(Cl)cc(C(F)(F)F)cn3c2Cc2ccccc2C(F)(F)F)cc1 | inactive
78 | O=C(NCC(F)(F)F)c1ccc(S(=O)(=O)NCCc2ccc3c(c2)OCCO3)cc1 | inactive
79 | COc1ccc(C)cc1N(CC(=O)N1CCC(C)CC1)S(=O)(=O)c1ccc(C)cc1 | inactive
80 | COc1ccc(NC(=O)c2sc3nc(C)nc(N4CCN(c5ccccn5)CC4)c3c2C)c(OC)c1 | inactive
81 | CC(C)C[C@H]1CNC(=O)C(=O)N1C[C@H]1CCCN1C[C@H](Cc1ccc(O)cc1)N1C[C@H](CC(C)C)N(CC2CCCCCC2)C(=O)C1=O | inactive
82 | COc1cccc(-c2cccc(NC(=O)C3CCN(C4CCC4)CC3)c2)c1 | inactive
83 | Cc1cc(C)c2sc(NC(=O)c3ccc(S(=O)(=O)N4CCCC4)cc3)nc2c1 | inactive
84 | COc1ccc(NS(=O)(=O)c2cccc(C(=O)NCCc3ccc(S(N)(=O)=O)cc3)c2)cc1 | inactive
85 | CCc1c(N=O)c(-c2ccccc2)n(O)[n+]1[O-] | inactive
86 | Cc1cccc(C)c1-n1nnnc1C(CCc1ccccc1)N1CCN(C/C=C/c2ccccc2)CC1 (stereo unspecified) | inactive
87 | COC(=O)[C@]12CCCCC=C1N(Cc1ccc3c(c1)OCO3)C(=O)[C@H](CC(=O)N1CCOCC1)C2 | inactive
88 | CC(C)n1c(SCC(=O)Nc2ccccc2N2CCCCC2)nc2c1c(=O)n(C)c(=O)n2C | inactive
89 | Cc1cc(Cl)ccc1OCCCC(=O)NCc1ccncc1 | inactive
90 | COC(=O)c1ccc2nc(-c3cccc(Br)c3)c(Cc3ccccc3C(F)(F)F)n2c1 | inactive
91 | COc1ccc(C(=O)Nc2onc3c2CCCC3)cc1 | 11.2 µM (active)
